A selection: hits, their analogues and other compounds. The true share with any hit is near 12%.
m-calpain inh = inhibitors of pig calpain II | purified calpain II, fluorogenic peptide substrate, 30 min | inhibition, % at 16 µM | 220,000 tested, 0.37% active;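 active = inhibition above about 50%, limit read from the data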
Lmaj promast = Leishmania major promastigote growth inhibition. Leishmania major promastigotes, resazurin fluorescence viability. inhibition, % at 10 µM. 200,000 tested, 9% active. AID 1063; in the data active = inhibition above about 50%;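 also: promastigotes grown with compound for 44 hours at 28 °C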
WT yeast gro inh = growth inhibition of WT yeast, mitochondrial fusion screen; inhibition, % at 10 µM; 190,000 tested, 2.1% active; mitochondrial fusion phenotypic screen, WT strain; in the data active = inhibition above about 58%; tested in S. cerevisiae
KCC2 mod = modulates chloride dependent transport by human KCC2; KCC2 cells, thallium flux FluoZin-2 fluorescence; Q9H2X9; B-score of Tl+ flux slope (higher = more flux/activation; lower = inhibition) at 10 µM; 190,000 tested, 2.2% active;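 active = thallium flux slope and its plate-corrected score both differing from the plate sample mean at a set confidence after two filtering rounds, in either direction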;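 also: slope of fluorescence scaled to starting intensity during 10 to 20 s after thallium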
ROMK primary = human ROMK K+ channel modulation, primary screen | 130,000 tested, 2% active | P48048 | B-score at 10 µM | Tet-inducible ROMK, thallium flux fluorescence; actives lie on both sides;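 active = signal ratio slope over the read window, or its plate-corrected B-score, at least 3 SD from the plate mean, either direction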;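 also: B-score of the F/F0 ratio slope over 7 to 12 s after thallium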
Target sequence (P48048 whole entry, looked up): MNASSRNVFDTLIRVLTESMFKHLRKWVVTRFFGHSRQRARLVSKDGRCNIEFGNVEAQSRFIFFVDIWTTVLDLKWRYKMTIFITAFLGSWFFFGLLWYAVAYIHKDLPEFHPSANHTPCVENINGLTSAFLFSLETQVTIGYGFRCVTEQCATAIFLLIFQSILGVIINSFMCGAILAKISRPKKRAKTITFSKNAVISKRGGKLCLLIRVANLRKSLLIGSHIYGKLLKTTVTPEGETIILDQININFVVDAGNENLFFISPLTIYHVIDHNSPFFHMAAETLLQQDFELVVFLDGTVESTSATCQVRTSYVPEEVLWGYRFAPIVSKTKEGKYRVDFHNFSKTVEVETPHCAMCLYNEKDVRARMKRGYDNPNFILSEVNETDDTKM
ROMK retest = human ROMK channel modulation, retest confirmation; 3,000 tested, 54% active; normalized thallium flux (F/F0 slope) at 10 µM; AID 1917; ROMK thallium flux, fluorescence ratio; active compounds read low; shares compounds with ROMK primary;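 active = Flux at 10 µM at least 3 SD below or above vehicle control mean in one or both replicates; inconclusive = no clear call, values can overlap the other calls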
An asterisk follows results filed as active; ? = inconclusive; . = no result shown.

SMILES	m-calpain inh	Lmaj promast	WT yeast gro inh	KCC2 mod	ROMK primary	ROMK retest
CCC(CO)NCC#Cc1ccccc1 (centres undefined)	-5	-2	-5	0.69	.	.
Cc1ccc(NC(=S)NCC2CCN(C(C)c3ccccc3)C2)cc1C (centres undefined)	-7	82*	15	-0.36	-4.2*	0.059*
CNC(=S)N(Cc1ccccc1)Cc1cccnc1	-24	.	.	-1.5	-12*	0.071
CC(C(=O)c1ccc(-c2ccccc2)cc1)[n+]1cccc(NC(=O)c2ccccc2)c1 (centres undefined)	4	.	.	0.0029	-4.9*	0.057*
COc1cc2c(cc1Cl)C(=O)C(F)(c1ccccc1)C(=O)N2 (centres undefined)	-9	.	.	-0.27	.	.
CC(C)C[C@@H](CSc1ccc(Br)cc1)N1CCN(C)CCC1=O	14	.	.	0.56	.	0.075
Cc1cc(C)nc(/N=C2\NC(=O)CC(C(=O)O)N2c2ccc(Cl)cc2)n1 (centres undefined)	6	-2	13	-0.42	.	0.082
Cc1cccc(NC(=O)CSc2nnc(NC(=O)c3ccco3)s2)c1	-41	-9	-21	-0.0039	-0.9	.
CCOC(=O)C(NCc1ccco1)(NC(=O)c1ccccc1)C(F)(F)F (centres undefined)	-36	-4	13	0.84	-0.19	.
CCOC(=O)CS(=O)(=O)c1nc(-c2ccccc2)cc(C(F)(F)F)n1	-14	0	14	-0.18	-4.5*	0.059*
O=C1c2ccccc2S(=O)(=O)N1CCOc1ccccc1	-3	-4	8	0.031	.	.
CC1CCCC(C)N1C(=O)Cn1cc(/C=C2/C(=O)Nc3ccccc32)c2ccccc21 (centres undefined)	-143	39	21	.	-2.2	.
CCCCCCCn1c(=N)n(CC(O)c2ccco2)c2ccccc21 (centres undefined)	17	82*	42	0.063	-4.3*	0.061*
COc1ccc(NC(=O)c2c(NC(=O)CCC(=O)O)sc(-c3ccccc3)c2C)cc1	-45	1	-5	-0.88	.	0.08
Cc1cccc(S(=O)(=O)Nc2ccc(-c3nc4ccc(C)cc4s3)cc2)c1	-163	-5	4	0.37	.	0.079
Cc1nc2ccccc2nc(=O)c1NNc1ccccc1	13	0	3	-2.3	6.4*	?
Cc1cccc(C(=O)N2CCC(=O)N(C(COCc3cccc(Cl)c3)Cc3ccccc3)CC2)c1 (centres undefined)	2	25	25	-2.2	-3.7*	0.056*
Cc1ccc(-c2noc(-c3ccoc3C)n2)cc1	-15	-5	-13	-0.018	0.47	.
O=C(Oc1cc(=O)oc2c1c(=O)n1c3c(cccc23)CC1)c1ccc(F)cc1	-23	.	.	-1.4	.	.
COc1ccc([N+](=O)[O-])cc1-n1cnnn1	-32	-5	2	0.17	0.7	.
O=C(NCc1n[nH]c(=S)n1-c1ccc(F)cc1)c1ccc(S(=O)(=O)N2CCCC2)cc1	1	-5	.	-0.033	1.3*	0.086
C=CCc1cc(Cl)ccc1OCCCNC(C)CC (centres undefined)	2	100*	11	1.1	-2.6*	0.051*
COc1ccccc1C(=O)C1CCCN(C(=O)c2cn3cc(Cl)ccc3n2)C1 (centres undefined)	-12	5	-4	-0.31	0.89	.
CSc1ccc(Cl)c(C(=O)NCCOc2ccccc2)c1	-27	-5	11	-2	-2	.
O=C(NC1CCCC1)c1cc(COc2ccc3ncccc3c2)on1	-9	.	.	0.39	.	.
SMILES	m-calpain inh	Lmaj promast	WT yeast gro inh	KCC2 mod	ROMK primary	ROMK retest
O=C(Oc1cccnc1)c1ccc(Cl)c(Cl)c1	-18	-3	96*	1.9	-5.4*	?
Cn1c(-c2ccccc2)c(/C=N/NC(=O)c2ccc(O)cc2)c2ccccc21	-39	.	.	-3.4	.	0.08
O=C(O)CC(CNS(=O)(=O)c1ccccc1)c1ccccc1 (centres undefined)	15	-4	6	0.76	.	?
Cn1c(COc2ccc(Cl)cc2)nnc1SCC(=O)Nc1ccc2c(c1)CCC2	-2	14	0	1.2	-0.53	.
O=C(c1cccnc1Cl)N1CCOCC1	-20	1	0	1.1	0.3	.
COc1ccc(S(=O)(=O)N(C)C)cc1NC(=O)COC(=O)c1nc2nccc(C)n2n1	-1	.	.	0.87	.	0.075
N#C/C(=C\c1ccccn1)c1nc2ccccc2s1	-8	23	59*	0.33	-5.7*	0.032*
CCOC(=O)c1sc2nc(C)nc(N3CCCCC3C)c2c1C (centres undefined)	8	28	47	0.018	.	.
CC1CCCCC1NC(=O)/C(C#N)=C/c1ccc(F)c(F)c1 (centres undefined)	-1	96*	20	0.35	-3*	0.05*
O=C(Nc1ccc2nsnc2c1)c1cccs1	-54	-7	-7	-0.028	.	.
N#Cc1cnc(NOCc2ccc(Cl)cc2)nc1	-20	-4	-12	-0.036	-9.5*	0.074
Cc1ccc2[nH]c(=O)c(CN(Cc3cccs3)Cc3nnnn3Cc3ccccc3)cc2c1	-34	11	14	-1.2	-1.8	.
CC(C)n1cc(C(=O)c2ccccc2O)cc(C#N)c1=O	-40	2	-14	0.025	1	.
COC(=O)c1sc(NC(=O)c2cnccn2)c(C(=O)OC)c1C	.	5	.	0.35	.	.
CC(C)OC(=O)c1cccc(C(=O)Nc2cccc(NC(=O)c3cccc(C(=O)OC(C)C)n3)n2)n1	-48	-5	1	-0.96	.	.
O=C(Nc1ccc(S(=O)(=O)Nc2nccs2)cc1)c1cc(-c2ccccc2Cl)nc2ccccc12	-54	7	-10	2.5	4.2*	0.088
Brc1cccc(OCCn2ccnc2)c1	-18	15	0	.	1.3	.
O=C(COc1ccc(Br)cc1CNC1CCCCC1)NCCc1ccccc1	-16	93*	14	-1.6	-5.2*	0.048*
CCCCn1c(Nc2ccccc2)nc2ccccc21	14	1	-3	0.31	-0.56	.
COc1cc(F)ccc1S(=O)(=O)N1CCN(C23CC4CC(CC(C4)C2)C3)CC1	19	1	7	-0.064	-2.8*	0.064*
Cc1cccn2c(=O)c(C=O)c(N3CCCCCC3)nc12	9	-3	17	-2.2	2.1*	0.074
COCCNC(=O)c1ccc(CN2CCc3ccccc3C2)cc1	2	-4	-7	-1	-0.64	.
C=CCNC(=O)/C(C#N)=C/c1ccc(OS(=O)(=O)c2ccc(C)cc2)c(OC)c1	-21	92*	42	0.054	-4.6*	0.042*
CCCCNc1ccc(S(=O)(=O)c2cccc([N+](=O)[O-])c2)cc1[N+](=O)[O-]	5	3	-1	-0.98	-1.4	.
Cc1cc2c(ccc3c2no[n+]3[O-])nn1	4	10	-11	0.35	2.7*	0.072

From PubChem BioAssay
